Test results as given in paper PMC12529666, “Dysregulation of AGO2-miRNA dynamics underlies the AGO2-associated Lessel–Kreienkamp syndrome”.

B1: GCGTTCCA (ssRNA)
RNA 1: GAGUUCUACAGUCCGACGAUCCCAACGCGUUCCACACCUGGAAUUCUCGGGUGCCAA
RNA 2: UGGAGUGUGACAAUGGUGUUUG
DNA 1: GATCGTCGGACTGTAGAACTC
DNA 2: TTGGCACCCGAGAATTCCA
modifications: constant regions annealed to DNA blockers; guide miR-122 5' phosphate
B2: GCGCTCTA (ssRNA)
RNA 1: GAGUUCUACAGUCCGACGAUCCCAACGCGCUCUACACCUGGAAUUCUCGGGUGCCAA
RNA 2: UGGAGUGUGACAAUGGUGUUUG
DNA 1: GATCGTCGGACTGTAGAACTC
DNA 2: TTGGCACCCGAGAATTCCA
modifications: constant regions annealed to DNA blockers; guide miR-122 5' phosphate
B3: ATATTCTA (ssRNA)
RNA 1: GAGUUCUACAGUCCGACGAUCCCAACAUAUUCUACACCUGGAAUUCUCGGGUGCCAA
RNA 2: UGGAGUGUGACAAUGGUGUUUG
DNA 1: GATCGTCGGACTGTAGAACTC
DNA 2: TTGGCACCCGAGAATTCCA
modifications: constant regions annealed to DNA blockers; guide miR-122 5' phosphate
B4: GTATTCTA (ssRNA)
RNA 1: GAGUUCUACAGUCCGACGAUCCCAACGUAUUCUACACCUGGAAUUCUCGGGUGCCAA
RNA 2: UGGAGUGUGACAAUGGUGUUUG
DNA 1: GATCGTCGGACTGTAGAACTC
DNA 2: TTGGCACCCGAGAATTCCA
modifications: constant regions annealed to DNA blockers; guide miR-122 5' phosphate
B5: ATGTCCTA (ssRNA)
RNA 1: GAGUUCUACAGUCCGACGAUCCCAACAUGUCCUACACCUGGAAUUCUCGGGUGCCAA
RNA 2: UGGAGUGUGACAAUGGUGUUUG
DNA 1: GATCGTCGGACTGTAGAACTC
DNA 2: TTGGCACCCGAGAATTCCA
modifications: constant regions annealed to DNA blockers; guide miR-122 5' phosphate
B6: ACATTCCG (ssRNA)
RNA 1: GAGUUCUACAGUCCGACGAUCCCAACACAUUCCGCACCUGGAAUUCUCGGGUGCCAA
RNA 2: UGGAGUGUGACAAUGGUGUUUG
DNA 1: GATCGTCGGACTGTAGAACTC
DNA 2: TTGGCACCCGAGAATTCCA
modifications: constant regions annealed to DNA blockers; guide miR-122 5' phosphate
B7: ACACCCTG (ssRNA)
RNA 1: GAGUUCUACAGUCCGACGAUCCCAACACACCCUGCACCUGGAAUUCUCGGGUGCCAA
RNA 2: UGGAGUGUGACAAUGGUGUUUG
DNA 1: GATCGTCGGACTGTAGAACTC
DNA 2: TTGGCACCCGAGAATTCCA
modifications: constant regions annealed to DNA blockers; guide miR-122 5' phosphate
B8: ATATCTTA (ssRNA)
RNA 1: GAGUUCUACAGUCCGACGAUCCCAACAUAUCUUACACCUGGAAUUCUCGGGUGCCAA
RNA 2: UGGAGUGUGACAAUGGUGUUUG
DNA 1: GATCGTCGGACTGTAGAACTC
DNA 2: TTGGCACCCGAGAATTCCA
modifications: constant regions annealed to DNA blockers; guide miR-122 5' phosphate
B9: GTGTTCCA (ssRNA)
RNA 1: GAGUUCUACAGUCCGACGAUCCCAACGUGUUCCACACCUGGAAUUCUCGGGUGCCAA
RNA 2: UGGAGUGUGACAAUGGUGUUUG
DNA 1: GATCGTCGGACTGTAGAACTC
DNA 2: TTGGCACCCGAGAATTCCA
modifications: constant regions annealed to DNA blockers; guide miR-122 5' phosphate
B10: GCATTTTA (ssRNA)
RNA 1: GAGUUCUACAGUCCGACGAUCCCAACGCAUUUUACACCUGGAAUUCUCGGGUGCCAA
RNA 2: UGGAGUGUGACAAUGGUGUUUG
DNA 1: GATCGTCGGACTGTAGAACTC
DNA 2: TTGGCACCCGAGAATTCCA
modifications: constant regions annealed to DNA blockers; guide miR-122 5' phosphate
B11: GTATTTTA (ssRNA)
RNA 1: GAGUUCUACAGUCCGACGAUCCCAACGUAUUUUACACCUGGAAUUCUCGGGUGCCAA
RNA 2: UGGAGUGUGACAAUGGUGUUUG
DNA 1: GATCGTCGGACTGTAGAACTC
DNA 2: TTGGCACCCGAGAATTCCA
modifications: constant regions annealed to DNA blockers; guide miR-122 5' phosphate
B12: ACGCTCTA (ssRNA)
RNA 1: GAGUUCUACAGUCCGACGAUCCCAACACGCUCUACACCUGGAAUUCUCGGGUGCCAA
RNA 2: UGGAGUGUGACAAUGGUGUUUG
DNA 1: GATCGTCGGACTGTAGAACTC
DNA 2: TTGGCACCCGAGAATTCCA
modifications: constant regions annealed to DNA blockers; guide miR-122 5' phosphate
B13: GCATTCTA (ssRNA)
RNA 1: GAGUUCUACAGUCCGACGAUCCCAACGCAUUCUACACCUGGAAUUCUCGGGUGCCAA
RNA 2: UGGAGUGUGACAAUGGUGUUUG
DNA 1: GATCGTCGGACTGTAGAACTC
DNA 2: TTGGCACCCGAGAATTCCA
modifications: constant regions annealed to DNA blockers; guide miR-122 5' phosphate
B14: GCGCCCTA (ssRNA)
RNA 1: GAGUUCUACAGUCCGACGAUCCCAACGCGCCCUACACCUGGAAUUCUCGGGUGCCAA
RNA 2: UGGAGUGUGACAAUGGUGUUUG
DNA 1: GATCGTCGGACTGTAGAACTC
DNA 2: TTGGCACCCGAGAATTCCA
modifications: constant regions annealed to DNA blockers; guide miR-122 5' phosphate
B15: GCGCCCTG (ssRNA)
RNA 1: GAGUUCUACAGUCCGACGAUCCCAACGCGCCCUGCACCUGGAAUUCUCGGGUGCCAA
RNA 2: UGGAGUGUGACAAUGGUGUUUG
DNA 1: GATCGTCGGACTGTAGAACTC
DNA 2: TTGGCACCCGAGAATTCCA
modifications: constant regions annealed to DNA blockers; guide miR-122 5' phosphate
B16: GTGCTTCA (ssRNA)
RNA 1: GAGUUCUACAGUCCGACGAUCCCAACGUGCUUCACACCUGGAAUUCUCGGGUGCCAA
RNA 2: UGGAGUGUGACAAUGGUGUUUG
DNA 1: GATCGTCGGACTGTAGAACTC
DNA 2: TTGGCACCCGAGAATTCCA
modifications: constant regions annealed to DNA blockers; guide miR-122 5' phosphate
B17: ATGCTTTA (ssRNA)
RNA 1: GAGUUCUACAGUCCGACGAUCCCAACAUGCUUUACACCUGGAAUUCUCGGGUGCCAA
RNA 2: UGGAGUGUGACAAUGGUGUUUG
DNA 1: GATCGTCGGACTGTAGAACTC
DNA 2: TTGGCACCCGAGAATTCCA
modifications: constant regions annealed to DNA blockers; guide miR-122 5' phosphate
B18: ACGCCTTA (ssRNA)
RNA 1: GAGUUCUACAGUCCGACGAUCCCAACACGCCUUACACCUGGAAUUCUCGGGUGCCAA
RNA 2: UGGAGUGUGACAAUGGUGUUUG
DNA 1: GATCGTCGGACTGTAGAACTC
DNA 2: TTGGCACCCGAGAATTCCA
modifications: constant regions annealed to DNA blockers; guide miR-122 5' phosphate
B19: GTGCTTTG (ssRNA)
RNA 1: GAGUUCUACAGUCCGACGAUCCCAACGUGCUUUGCACCUGGAAUUCUCGGGUGCCAA
RNA 2: UGGAGUGUGACAAUGGUGUUUG
DNA 1: GATCGTCGGACTGTAGAACTC
DNA 2: TTGGCACCCGAGAATTCCA
modifications: constant regions annealed to DNA blockers; guide miR-122 5' phosphate
B20: GCGTTCTA (ssRNA)
RNA 1: GAGUUCUACAGUCCGACGAUCCCAACGCGUUCUACACCUGGAAUUCUCGGGUGCCAA
RNA 2: UGGAGUGUGACAAUGGUGUUUG
DNA 1: GATCGTCGGACTGTAGAACTC
DNA 2: TTGGCACCCGAGAATTCCA
modifications: constant regions annealed to DNA blockers; guide miR-122 5' phosphate
B21: GTATTCCG (ssRNA)
RNA 1: GAGUUCUACAGUCCGACGAUCCCAACGUAUUCCGCACCUGGAAUUCUCGGGUGCCAA
RNA 2: UGGAGUGUGACAAUGGUGUUUG
DNA 1: GATCGTCGGACTGTAGAACTC
DNA 2: TTGGCACCCGAGAATTCCA
modifications: constant regions annealed to DNA blockers; guide miR-122 5' phosphate
B22: GCGCTTTA (ssRNA)
RNA 1: GAGUUCUACAGUCCGACGAUCCCAACGCGCUUUACACCUGGAAUUCUCGGGUGCCAA
RNA 2: UGGAGUGUGACAAUGGUGUUUG
DNA 1: GATCGTCGGACTGTAGAACTC
DNA 2: TTGGCACCCGAGAATTCCA
modifications: constant regions annealed to DNA blockers; guide miR-122 5' phosphate

Target: AGO2 L192P (Homo sapiens, UniProt Q9UKV8 1-859, L192P;S387D;S824A;S828D;S831D;S834A)
Sequence (Q9UKV8 whole entry L192P/S387D/S824A/S828D/S831D/S834A): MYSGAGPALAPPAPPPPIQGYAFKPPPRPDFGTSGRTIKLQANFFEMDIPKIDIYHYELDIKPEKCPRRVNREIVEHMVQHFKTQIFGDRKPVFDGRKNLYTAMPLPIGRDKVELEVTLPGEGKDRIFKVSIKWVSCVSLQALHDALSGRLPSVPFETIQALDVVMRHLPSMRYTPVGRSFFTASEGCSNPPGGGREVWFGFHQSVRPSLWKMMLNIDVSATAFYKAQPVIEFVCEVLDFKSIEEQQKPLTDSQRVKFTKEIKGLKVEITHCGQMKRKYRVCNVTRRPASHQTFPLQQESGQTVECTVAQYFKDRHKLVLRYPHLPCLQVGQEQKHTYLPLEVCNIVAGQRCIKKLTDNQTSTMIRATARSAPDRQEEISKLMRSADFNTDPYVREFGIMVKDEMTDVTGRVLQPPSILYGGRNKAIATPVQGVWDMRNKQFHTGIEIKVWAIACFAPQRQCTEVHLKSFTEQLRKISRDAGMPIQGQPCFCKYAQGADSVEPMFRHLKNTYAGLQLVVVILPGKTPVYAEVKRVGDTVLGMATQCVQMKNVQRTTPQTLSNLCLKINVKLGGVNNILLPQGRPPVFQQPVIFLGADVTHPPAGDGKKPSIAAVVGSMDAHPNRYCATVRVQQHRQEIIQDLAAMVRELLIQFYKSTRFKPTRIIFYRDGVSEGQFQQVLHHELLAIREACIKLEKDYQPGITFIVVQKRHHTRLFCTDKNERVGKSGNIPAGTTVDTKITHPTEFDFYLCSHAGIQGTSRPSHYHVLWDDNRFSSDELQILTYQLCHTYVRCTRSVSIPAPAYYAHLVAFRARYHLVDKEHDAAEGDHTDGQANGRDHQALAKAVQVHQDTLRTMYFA
Test: RNA Bind-n-Seq (nitrocellulose filter binding and sequencing); miR-122 guide loaded in AGO2; 60 min incubation; 30 mM Tris pH 8.0, 100 mM potassium acetate, 2 mM magnesium acetate, 0.5 mM TCEP, 0.005% NP-40, 0.01 mg/ml yeast tRNA; 3 nM AGO2-miR-122, 100 nM RNA library; 60; high values mean tight binding
Conditions: protein: recombinant; tags: His6 (N-terminal, pFastBac HTA)
Method in brief: (§1)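 His-tagged AGO2 was expressed in Sf9 insect cells by baculovirus, loaded with a synthetic guide RNA, and purified by Ni-NTA and a biotinylated capture oligo. Bound RNA was extracted, reverse-transcribed, barcode-amplified and Illumina-sequenced. Fold enrichment is each sequence's read fraction divided by its input-library read fraction.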

Binder | binding signal
B1 | 0.477 fold enrichment over input
B2 | 0.459 fold enrichment over input
B3 | 0.453 fold enrichment over input
B4 | 0.434 fold enrichment over input
B5 | 0.506 fold enrichment over input
B6 | 0.382 fold enrichment over input
B7 | 0.472 fold enrichment over input
B8 | 0.456 fold enrichment over input
B9 | 0.444 fold enrichment over input
B10 | 0.476 fold enrichment over input
B11 | 0.481 fold enrichment over input
B12 | 0.429 fold enrichment over input
B13 | 0.45 fold enrichment over input
B14 | 0.492 fold enrichment over input
B15 | 0.424 fold enrichment over input
B16 | 0.507 fold enrichment over input
B17 | 0.487 fold enrichment over input
B18 | 0.493 fold enrichment over input
B19 | 0.45 fold enrichment over input
B20 | 0.449 fold enrichment over input
B21 | 0.43 fold enrichment over input
B22 | 0.493 fold enrichment over input

Target: AGO2 A367P (Homo sapiens, UniProt Q9UKV8 1-859, A367P;S387D;S824A;S828D;S831D;S834A)
Sequence (Q9UKV8 whole entry A367P/S387D/S824A/S828D/S831D/S834A): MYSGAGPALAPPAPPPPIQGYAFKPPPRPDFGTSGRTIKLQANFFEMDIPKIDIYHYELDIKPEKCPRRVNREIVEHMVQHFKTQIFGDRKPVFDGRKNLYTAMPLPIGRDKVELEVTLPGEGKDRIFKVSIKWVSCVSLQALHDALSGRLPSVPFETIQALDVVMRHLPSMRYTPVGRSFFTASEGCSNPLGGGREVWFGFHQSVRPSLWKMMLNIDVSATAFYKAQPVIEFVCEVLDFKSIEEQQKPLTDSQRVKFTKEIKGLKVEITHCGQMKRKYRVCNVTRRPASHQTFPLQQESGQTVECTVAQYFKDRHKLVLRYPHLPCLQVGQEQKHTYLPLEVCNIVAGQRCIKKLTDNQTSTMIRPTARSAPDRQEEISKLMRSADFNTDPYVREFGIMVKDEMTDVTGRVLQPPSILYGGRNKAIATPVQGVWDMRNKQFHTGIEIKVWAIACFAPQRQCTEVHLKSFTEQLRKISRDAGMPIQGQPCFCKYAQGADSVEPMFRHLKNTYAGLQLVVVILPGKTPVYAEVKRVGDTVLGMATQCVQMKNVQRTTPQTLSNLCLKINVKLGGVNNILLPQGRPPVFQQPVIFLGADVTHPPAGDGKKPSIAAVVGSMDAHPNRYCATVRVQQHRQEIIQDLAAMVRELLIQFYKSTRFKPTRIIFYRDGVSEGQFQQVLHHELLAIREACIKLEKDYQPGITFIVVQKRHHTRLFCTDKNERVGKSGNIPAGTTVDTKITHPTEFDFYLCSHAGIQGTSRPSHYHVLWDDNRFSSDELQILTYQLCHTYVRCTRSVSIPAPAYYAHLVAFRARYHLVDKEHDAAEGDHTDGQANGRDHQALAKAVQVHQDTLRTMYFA
Test: as above
Conditions: protein: recombinant; tags: His6 (N-terminal, pFastBac HTA)
Method in brief: as §1

Binder | binding signal
B1 | 0.187 fold enrichment over input
B2 | 0.19 fold enrichment over input
B3 | 0.18 fold enrichment over input
B4 | 0.164 fold enrichment over input
B5 | 0.238 fold enrichment over input
B6 | 0.156 fold enrichment over input
B7 | 0.217 fold enrichment over input
B8 | 0.179 fold enrichment over input
B9 | 0.197 fold enrichment over input
B10 | 0.18 fold enrichment over input
B11 | 0.166 fold enrichment over input
B12 | 0.173 fold enrichment over input
B13 | 0.181 fold enrichment over input
B14 | 0.195 fold enrichment over input
B15 | 0.172 fold enrichment over input
B16 | 0.218 fold enrichment over input
B17 | 0.175 fold enrichment over input
B18 | 0.221 fold enrichment over input
B19 | 0.177 fold enrichment over input
B20 | 0.169 fold enrichment over input
B21 | 0.158 fold enrichment over input
B22 | 0.201 fold enrichment over input

Target: AGO2 T357M (Homo sapiens, UniProt Q9UKV8 1-859, T357M;S387D;S824A;S828D;S831D;S834A)
Sequence (Q9UKV8 whole entry T357M/S387D/S824A/S828D/S831D/S834A): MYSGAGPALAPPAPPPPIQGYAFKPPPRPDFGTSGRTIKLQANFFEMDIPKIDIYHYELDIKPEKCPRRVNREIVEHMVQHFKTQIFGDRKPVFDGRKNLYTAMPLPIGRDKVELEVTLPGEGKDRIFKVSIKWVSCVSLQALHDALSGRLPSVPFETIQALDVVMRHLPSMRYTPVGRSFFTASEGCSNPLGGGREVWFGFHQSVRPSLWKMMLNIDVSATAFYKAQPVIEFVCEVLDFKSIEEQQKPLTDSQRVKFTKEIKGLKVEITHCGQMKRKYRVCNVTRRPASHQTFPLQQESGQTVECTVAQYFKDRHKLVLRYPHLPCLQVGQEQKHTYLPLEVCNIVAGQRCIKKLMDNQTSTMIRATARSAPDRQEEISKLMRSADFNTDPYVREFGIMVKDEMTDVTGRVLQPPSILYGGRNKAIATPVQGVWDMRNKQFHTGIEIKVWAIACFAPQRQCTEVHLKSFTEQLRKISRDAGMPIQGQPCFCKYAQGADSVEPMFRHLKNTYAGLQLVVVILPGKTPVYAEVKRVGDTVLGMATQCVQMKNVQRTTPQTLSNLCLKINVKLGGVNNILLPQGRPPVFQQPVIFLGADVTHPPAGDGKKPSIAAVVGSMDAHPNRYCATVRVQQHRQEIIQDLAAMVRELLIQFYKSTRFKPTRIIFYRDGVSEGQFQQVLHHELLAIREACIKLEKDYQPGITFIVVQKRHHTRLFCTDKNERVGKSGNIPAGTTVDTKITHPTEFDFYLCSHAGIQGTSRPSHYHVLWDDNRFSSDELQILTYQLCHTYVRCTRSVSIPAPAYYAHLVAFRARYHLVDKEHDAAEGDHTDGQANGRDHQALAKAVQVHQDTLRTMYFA
Test: as above
Conditions: protein: recombinant; tags: His6 (N-terminal, pFastBac HTA)
Method in brief: as §1

Binder | binding signal
B1 | 0.592 fold enrichment over input
B2 | 0.635 fold enrichment over input
B3 | 0.631 fold enrichment over input
B4 | 0.606 fold enrichment over input
B5 | 0.592 fold enrichment over input
B6 | 0.428 fold enrichment over input
B7 | 0.558 fold enrichment over input
B8 | 0.593 fold enrichment over input
B9 | 0.556 fold enrichment over input
B10 | 0.643 fold enrichment over input
B11 | 0.617 fold enrichment over input
B12 | 0.54 fold enrichment over input
B13 | 0.63 fold enrichment over input
B14 | 0.721 fold enrichment over input
B15 | 0.675 fold enrichment over input
B16 | 0.615 fold enrichment over input
B17 | 0.582 fold enrichment over input
B18 | 0.625 fold enrichment over input
B19 | 0.623 fold enrichment over input
B20 | 0.609 fold enrichment over input
B21 | 0.624 fold enrichment over input
B22 | 0.695 fold enrichment over input

Target: AGO2 F182del (Homo sapiens, UniProt Q9UKV8 1-859, S387D;S824A;S828D;S831D;S834A;del182-182)
Sequence (Q9UKV8 other isoform, or with tags, fused parts or gaps S387D;S824A;S828D;S831D;S834A;del182-182): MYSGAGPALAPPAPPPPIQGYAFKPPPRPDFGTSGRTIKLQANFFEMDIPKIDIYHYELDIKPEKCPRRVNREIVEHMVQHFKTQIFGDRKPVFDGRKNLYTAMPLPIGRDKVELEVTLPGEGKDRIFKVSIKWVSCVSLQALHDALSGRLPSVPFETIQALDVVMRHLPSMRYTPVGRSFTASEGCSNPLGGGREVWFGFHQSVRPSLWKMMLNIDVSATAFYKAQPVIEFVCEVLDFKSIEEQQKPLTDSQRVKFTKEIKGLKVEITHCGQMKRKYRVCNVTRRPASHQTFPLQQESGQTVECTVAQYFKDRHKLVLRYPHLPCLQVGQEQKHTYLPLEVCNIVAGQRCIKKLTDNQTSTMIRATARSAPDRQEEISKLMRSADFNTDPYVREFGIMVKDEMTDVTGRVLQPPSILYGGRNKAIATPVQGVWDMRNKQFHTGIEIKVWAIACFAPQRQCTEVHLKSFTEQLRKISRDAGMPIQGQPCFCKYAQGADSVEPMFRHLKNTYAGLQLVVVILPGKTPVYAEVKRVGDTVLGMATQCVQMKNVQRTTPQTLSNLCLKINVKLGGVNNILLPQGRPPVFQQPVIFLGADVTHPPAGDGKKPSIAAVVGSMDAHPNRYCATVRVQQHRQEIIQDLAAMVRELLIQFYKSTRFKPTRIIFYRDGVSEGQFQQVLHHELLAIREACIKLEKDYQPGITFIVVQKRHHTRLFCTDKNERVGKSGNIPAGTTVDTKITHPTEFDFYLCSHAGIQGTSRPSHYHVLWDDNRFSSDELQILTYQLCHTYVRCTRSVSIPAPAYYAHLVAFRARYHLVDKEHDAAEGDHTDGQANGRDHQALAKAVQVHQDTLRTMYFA
Test: as above
Conditions: protein: recombinant; tags: His6 (N-terminal, pFastBac HTA)
Method in brief: as §1

Binder | binding signal
B1 | 0.161 fold enrichment over input
B5 | 0.262 fold enrichment over input
B6 | 0.178 fold enrichment over input
B7 | 0.942 fold enrichment over input
B9 | 0.125 fold enrichment over input
B10 | 0.123 fold enrichment over input
B16 | 0.235 fold enrichment over input
B18 | 0.246 fold enrichment over input
